# Assay results as given in PubChem BioAssay (NCATS).
# Records with an inconclusive call do not appear. Activity calls are given as the source filed them. The call rests on the fitted dose curve; in most records, active means well fitted curve in the direction sought with a large enough effect; inconclusive means small, poorly fitted or top-dose-only effect, or another doubt; inactive means no such curve, though single readings can be large; an effect the other way counts as inactive or inconclusive.
# How the values were obtained:
# [1] = Quantitative High-Throughput drug screen in 47 multiple myeloma cell lines against the NCATS MIPE library collection: KMS12BM_JCRB cell viability assay (AID 1918971); further: nearly all actives have a fitted effect of over 35% in size
# Method in brief: (§1)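 Luminescent ATP measurement with CellTiter-Glo gives viability, scaled between DMSO-only wells (100%) and media-only wells (0%). Cells, 500 per well, faced library compounds for 48 hours at 37C.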
# [2] = Quantitative High-Throughput drug screen in 47 multiple myeloma cell lines against the NCATS MIPE library collection: KMS12PE_JCRB cell viability assay (AID 1918972); further: nearly all actives have a fitted effect of over 30% in size; on viability: series mostly up to about 46 µM
# Method in brief: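 We plated 500 myeloma cells per well, pinned in MIPE 4.0 compounds, and incubated for 48 hours at 37C. ATP was then quantified with CellTiter-Glo, with DMSO and media-only wells defining 100% and 0%.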
# [3] = Quantitative High-Throughput drug screen in 47 multiple myeloma cell lines against the NCATS MIPE library collection: KMS26_JCRB cell viability assay (AID 1918975); further: nearly all actives have a fitted effect of over 45% in size
# Method in brief: as §1
# [4] = Quantitative High-Throughput drug screen in 47 multiple myeloma cell lines against the NCATS MIPE library collection: MMM1_PLB cell viability assay (AID 1918976); further: nearly all actives have a fitted effect of over 35% in size
# Method in brief: (§2)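 Plated at 500 cells per well, myeloma lines received MIPE 4.0 compounds by pin tool. Following 48 h culture at 37 °C, CellTiter-Glo luminescence gave viability relative to DMSO and media-only controls.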
# [5] = Quantitative High-Throughput drug screen in 47 multiple myeloma cell lines against the NCATS MIPE library collection: NCIH929_DSMZ cell viability assay (AID 1918978); further: nearly all actives have a fitted effect of over 35% in size
# Method in brief: as §2
# [6] = Quantitative High-Throughput drug screen in 47 multiple myeloma cell lines against the NCATS MIPE library collection: OCIMY1_PLB cell viability assay (AID 1918979); further: nearly all actives have a fitted effect of over 35% in size; on viability: series mostly up to about 46 µM
# Method in brief: as §2
# [7] = Quantitative High-Throughput drug screen in 47 multiple myeloma cell lines against the NCATS MIPE library collection: MM1S_ATCC cell viability assay (AID 1918980); further: nearly all actives have a fitted effect of over 45% in size
# Method in brief: as §2
# [8] = Quantitative High-Throughput drug screen in 47 multiple myeloma cell lines against the NCATS MIPE library collection: MOLP8_DSMZ cell viability assay (AID 1918977); further: nearly all actives have a fitted effect of over 45% in size
# Method in brief: as §2
# [9] = Quantitative High-Throughput drug screen in 47 multiple myeloma cell lines against the NCATS MIPE library collection: KMS20_JCRB cell viability assay (AID 1918973); further: nearly all actives have a fitted effect of over 45% in size
# Method in brief: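 CellTiter-Glo ATP luminescence gave viability after 48 h compound treatment at 37C of 500 multiple myeloma cells per well. Normalisation used DMSO-only wells as 100% and media-only wells as 0% viability; primary qHTS of approved and investigational drugs.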
# Potency means the concentration at half of the fitted maximal effect.
Compound,Potency [1],Potency [2],Potency [3],Potency [4],Potency [5],Potency [6],Potency [7],Potency [8],Potency [9]
C=C1[C@H](n2cnc3c(=O)[nH]c(N)nc32)C[C@H](O)[C@H]1CO,0.418 µM (active),0.296 µM (active),inactive,3.72 µM (active),20.9 µM (active),inactive,14.8 µM (active),,
O=c1[nH]c(=O)n([C@H]2C[C@@H](O)[C@@H](CO)O2)cc1I,inactive,1.48 µM (active),inactive,,inactive,inactive,,inactive,
COc1c(C)c2c(c(O)c1CC=C(C)CCC(=O)OCCN1CCOCC1)C(=O)OC2,4.18 µM (active),3.72 µM (active),inactive,,,10.5 µM (active),,2.96 µM (active),
CCOc1ccccc1N=Nc1c(C)[nH]n(-c2nc(-c3ccccc3)cs2)c1=O,16.6 µM (active),18.7 µM (active),4.18 µM (active),8.33 µM (active),0.264 µM (active),7.43 µM (active),13.2 µM (active),,
O=C(Nc1ccc(OC(F)(F)F)cc1)c1sccc1NCc1ccnc2ccccc12,14.8 µM (active),18.7 µM (active),18.7 µM (active),16.6 µM (active),20.9 µM (active),,20.9 µM (active),,
CON(C)C(=O)N1N=C(c2cc(F)ccc2F)S[C@]1(CCCN)c1ccccc1,inactive,0.001 µM (active),inactive,,inactive,inactive,inactive,inactive,
NCc1c[nH]c(=S)n1[C@H]1CCc2c(F)cc(F)cc2C1,13.2 µM (active),14.8 µM (active),20.9 µM (active),,,inactive,23.5 µM (active),18.7 µM (active),
COc1ccc(-c2nc3ccc(C4=NNC(=O)CC4C)cc3[nH]2)cc1 (centres undefined),inactive,inactive,inactive,,,,23.5 µM (active),inactive,
CSc1cccc(Nc2ncc3cc(-c4c(Cl)cccc4Cl)c(=O)n(C)c3n2)c1,1.32 µM (active),0.059 µM (active),9.35 µM (active),,13.2 µM (active),,,0.833 µM (active),
Fc1ccc(CNc2ncnc3ccc(F)cc23)cc1,3.72 µM (active),4.69 µM (active),inactive,4.18 µM (active),16.6 µM (active),14.8 µM (active),14.8 µM (active),,
C[C@@H]1CC=CC=CC=CC=C[C@@H](O[C@@H]2O[C@H](C)[C@@H](O)[C@H](N)[C@H]2O)C[C@@H]2O[C@](O)(C[C@@H](O)C[C@@H]3O[C@@H]3C=CC(=O)O1)C[C@H](O)[C@@H]2C(=O)O,10.5 µM (active),inactive,inactive,23.5 µM (active),16.6 µM (active),9.35 µM (active),20.9 µM (active),,
COc1ccc2cc1Oc1ccc(cc1)C[C@H]1c3cc(c(OC)cc3CCN1C)Oc1c(OC)c(OC)cc3c1[C@H](C2)N(C)CC3,13.2 µM (active),4.69 µM (active),14.8 µM (active),6.62 µM (active),20.9 µM (active),18.7 µM (active),18.7 µM (active),,
CC(C)(OCc1nn(Cc2ccccc2)c2ccccc12)C(=O)O,0.418 µM (active),inactive,6.62 µM (active),inactive,,inactive,13.2 µM (active),,
CC[C@H](CC#N)OC(=O)N[C@@H](C)c1cccc(NC(=O)Nc2ccc(-c3cnco3)c(OC)c2)c1,1.48 µM (active),14.8 µM (active),20.9 µM (active),20.9 µM (active),,,1.18 µM (active),,
CN(C)CCN(Cc1ccc(Cl)cc1)c1ccccn1,inactive,inactive,,,10.5 µM (active),inactive,16.6 µM (active),,
CN1CCC(COc2cnc(-c3cccc(Cn4nc(-c5cccc(C#N)c5)ccc4=O)c3)nc2)CC1,13.2 µM (active),,0.235 µM (active),0.059 µM (active),0.0526 µM (active),,0.0743 µM (active),inactive,0.526 µM (active)
CN1N=C(N)c2cn([C@@H]3O[C@H](COP(=O)(O)O)[C@@H](O)[C@@H]3O)c3ncnc1c23,6.62 µM (active),,0.0132 µM (active),0.469 µM (active),0.0469 µM (active),,,,1.32 µM (active)
COc1cc(CNC(=O)CCCCC=CC(C)C)ccc1O,inactive,inactive,,,18.7 µM (active),inactive,inactive,,
CCOC(=O)c1c(CSc2ccccc2)n(C)c2cc(Br)c(O)c(CN(C)C)c12,18.7 µM (active),,11.8 µM (active),18.7 µM (active),inactive,16.6 µM (active),,5.9 µM (active),
O=C1CCCC(=O)C1C(=O)c1ccc(C(F)(F)F)cc1[N+](=O)[O-],0.166 µM (active),inactive,,,inactive,inactive,18.7 µM (active),,
Cn1c(=O)c(Oc2ccc(F)cc2F)cc2cnc(NC3CCOCC3)nc21,16.6 µM (active),,inactive,1.87 µM (active),inactive,,,,inactive
C[C@@H]1[C@H](C)CC[C@]2(C(=O)O)CC[C@]3(C)C(=CC[C@@H]4[C@@]5(C)CC[C@H](O)C(C)(C)[C@H]5CC[C@]43C)[C@@H]12,19.1 µM (active),,19.1 µM (active),21.5 µM (active),inactive,54 µM (active),inactive,,inactive
COc1cc2c(cc1Cc1cccc(Cl)c1F)c(=O)c(C(=O)O)cn2[C@H](CO)C(C)C,6.62 µM (active),,20.9 µM (active),16.6 µM (active),18.7 µM (active),,16.6 µM (active),13.2 µM (active),
CO[C@H]1/C=C\O[C@@]2(C)Oc3c(C)c(O)c4c(O)c(c(C=NN5CCN(C6CCCC6)CC5)c(O)c4c3C2=O)NC(=O)C(C)=CC=C[C@H](C)[C@H](O)[C@@H](C)[C@@H](O)[C@@H](C)[C@H](OC(C)=O)[C@H]1C,6.62 µM (active),,20.9 µM (active),5.26 µM (active),0.105 µM (active),9.35 µM (active),,8.33 µM (active),
CS(=O)(=O)c1ccc(C2=C(c3ccccc3)C(=O)OC2)cc1,inactive,,inactive,,inactive,inactive,,inactive,inactive
